Shown are actives, neighbours in structure and some others; about 3.8% of the full set was active somewhere.
HBB splicing – modulators of hemoglobin beta chain splicing; HBB splicing reporter cell assay, activation; EGFP reporter with mutant IVS2-654 intron; response scale: normalised to 500 nM splice-correcting PNA; Potency, µM (series often up to 46.1 µM), hits mostly activators; 65,000 tested, 0.06% active
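Compounds were applied for 2 days to HeLa EGFP-654 cells, 500/well in Optimem with 2% FCS. The reporter's EGFP is disrupted by mis-splicing of beta-globin intron IVS2-654. Readout: summed well GFP fluorescence from 488 nm laser scanning; reference was 500 nM antisense […] 654 PNA.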
HEK293 cAMP ctrl – counter-screen for TSHR agonists: cAMP increase in parental HEK293 | parental HEK293 CNG cAMP sensor, membrane potential fluorescence | Potency, µM (series often up to 57.1 µM), most hits filed as activators | 73,000 tested, 2.5% active; further: nearly all actives have a fitted effect of over 55% in size
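Parental HEK 293 cells stably expressing a modified CNG channel (no TSHR) report cAMP rise as membrane depolarization. Membrane potential dye with 100 uM RO 20-1724 was loaded for 60 min at room temperature, then compound added for 30 min; fluorescence read at 590 nm.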
UbGFP stabilizer – inhibits proteasome, raising ubiquitin-GFP reporter fluorescence; 67,000 tested, under 10 active; AID 526; Potency, µM (titrated, usually from 45.9 µM), hits mostly activators; Ubiquitin-GFP reporter cells, proteasome inhibition, GFP fluorescence; response scale: untreated = 0%, 10 µM MG-132 = 100%; active means well fitted activation curve with a large enough effect, not every such curve was filed as active; inconclusive means small, poorly fitted or top-dose-only effect, or another doubt; inactive means no such curve, though single readings can be large or run the other way
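U2OS Ub(G76V)-GFP reporter; O/N plating, 0.5% FBS; cpd 46 uM–2.9 nM, 4 h, 37 °C; GFP+ cell count, 488/515 nm; norm. to basal vs 10 uM MG-132; CRC fit.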
GFP derepression – epigenetic GFP locus derepression in mouse cells | mouse C127i GFP locus derepression, cytometry, 30 h | Potency, µM (titrated, usually from 46.1 µM) | 68,000 tested, 0.09% active
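Derepression screen: silenced CMV-GFP reporter in murine C127i cells, 30 h compound incubation at 37 C, washed cells imaged by laser-scanning cytometer to enumerate GFP-expressing objects of 20 to 120 um.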
ERK AVP inh – vasopressin-driven ERK pathway inhibition; HEK293-V1b, vasopressin-stimulated pERK AlphaScreen; Potency, µM (series often up to 57.5 µM), usual class: inhibitors; 72,000 tested, 0.99% active; further: nearly all actives have a fitted effect of over 55% in size
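V1b-HEK293 cells; cpd 30 min 37C; 25 nM vasopressin 5 min; lyse 10 min; AlphaScreen beads 5 hr RT. Normalized to DMSO basal and 25 nM vasopressin; AC50 by Hill fit.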
TSHR ag – activates the human thyroid stimulating hormone receptor; HEK293-CNG-TSHR cells (CNG channel as cAMP sensor), membrane potential dye, cAMP; 73,000 tested, 0.48% active; Potency, µM (highest dose often 57.1 µM), hits mostly activators; active means well fitted activation curve with a large enough effect in the main read-out, with a control signal flat, not every such curve was filed as active; inconclusive means small, poorly fitted or top-dose-only effect, or a change in a side signal; inactive means no such curve, though single readings can be large or run the other way; reference of the percent scale not stated here;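 further: the control signal comes from parental cells without the receptor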
Target sequence (P16473 whole entry, looked up): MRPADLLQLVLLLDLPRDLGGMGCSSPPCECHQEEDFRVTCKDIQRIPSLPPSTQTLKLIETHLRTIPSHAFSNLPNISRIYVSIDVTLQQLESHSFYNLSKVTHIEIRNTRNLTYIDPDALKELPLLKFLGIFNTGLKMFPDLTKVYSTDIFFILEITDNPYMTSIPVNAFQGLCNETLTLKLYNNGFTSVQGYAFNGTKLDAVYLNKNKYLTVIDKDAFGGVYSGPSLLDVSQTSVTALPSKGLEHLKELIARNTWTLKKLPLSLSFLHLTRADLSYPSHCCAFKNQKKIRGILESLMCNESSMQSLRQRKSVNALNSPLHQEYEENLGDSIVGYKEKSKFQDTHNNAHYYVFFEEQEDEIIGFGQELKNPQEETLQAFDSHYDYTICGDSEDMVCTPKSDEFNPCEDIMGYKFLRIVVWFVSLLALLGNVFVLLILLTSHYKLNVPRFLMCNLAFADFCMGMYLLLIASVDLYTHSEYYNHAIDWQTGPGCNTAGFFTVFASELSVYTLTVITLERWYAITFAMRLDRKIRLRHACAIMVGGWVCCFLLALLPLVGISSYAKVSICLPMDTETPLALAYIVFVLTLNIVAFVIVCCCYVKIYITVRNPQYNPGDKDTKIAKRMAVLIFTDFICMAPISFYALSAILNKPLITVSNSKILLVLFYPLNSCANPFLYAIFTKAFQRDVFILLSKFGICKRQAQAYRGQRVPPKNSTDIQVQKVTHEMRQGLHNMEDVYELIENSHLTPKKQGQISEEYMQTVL
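cAMP rise detected as CNG-channel membrane depolarization by fluorescent dye (emission 590 nm), 30 min after compound, following 60 min dye loading containing 100 uM RO 20-1724 at room temperature. Cells: TSHR/CNG HEK 293, with parental CNG HEK 293 as control.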
Of the large screens only hits and unclear results are named; the others gave an inactive call. Unless noted, the call rests on the fitted dose curve; in most records, active means well fitted curve in the direction sought with a large enough effect; inconclusive means small, poorly fitted or top-dose-only effect, or another doubt; inactive means no such curve, though single readings can be large; an effect the other way counts as inactive or inconclusive.

CCNc1ncc2nc(-c3cc(F)cc(F)c3)c(=O)n(C3CC3)c2n1	none
CC1=C(C(=O)Nc2ccccc2)C(c2ccc3c(c2)OCO3)C2=C(CCCC2=O)N1 (stereo not given)	HEK293 cAMP ctrl 16µM, TSHR ag inconclusive
COc1cccc(-c2cc(NCc3ccccc3)ncn2)c1	HEK293 cAMP ctrl inconclusive, ERK AVP inh 5µM, TSHR ag inconclusive
COc1cccc(-c2noc(C3CCCN(C(=O)Cc4ccccc4)C3)n2)c1 (stereo not given)	HEK293 cAMP ctrl inconclusive, TSHR ag inconclusive
N#Cc1cc2cc3c(cc2nc1SCC(=O)OC1CCCCC1)OCO3	HEK293 cAMP ctrl 16µM, TSHR ag inconclusive
CCCC(=O)Nc1ccc(OC[C@@H](O)CNC(C)C)c(C(C)=O)c1	none
CCc1cc(Br)ccc1N1C(=O)C2CC=CCC2C1=O (stereo not given)	TSHR ag 2.51µM
CCCC[C@H]1C[C@@H]1[C@@H]1N(P(=O)(c2ccccc2)c2ccccc2)C[C@@](O)(c2ccccc2)CC12CC2	none (no result: UbGFP stabilizer, GFP derepression)
CCCCC(c1nnnn1C1CCCC1)N1CCN(C2CCCC2)CC1 (stereo not given)	HEK293 cAMP ctrl inconclusive, TSHR ag inconclusive
NC(Cc1ccccc1)(C(=O)O)C(=O)O	none
O=C(CSc1nnc(COc2ccccc2)n1Cc1ccco1)c1ccc(F)cc1	HEK293 cAMP ctrl 16µM, TSHR ag inconclusive
O=C(c1ccco1)N1CCCC(c2nc(-c3ccc(S(=O)(=O)NCc4ccccc4)cc3)no2)C1 (stereo not given)	HEK293 cAMP ctrl 25µM, ERK AVP inh inconclusive, TSHR ag inconclusive
C=CCn1c(C)cc(C(=O)CSc2nnc(Cc3ccccc3)o2)c1C	HEK293 cAMP ctrl inconclusive, TSHR ag inconclusive
COc1ccccc1CN1CCC2(CC1)CCN(S(C)(=O)=O)CC2	HEK293 cAMP ctrl inconclusive, TSHR ag inconclusive
COc1ccc(-c2coc3cc(O)cc(O)c3c2=O)cc1	ERK AVP inh 15.8µM (no result: HBB splicing)
c1ccc(-c2csc(-c3nc4ccccc4[nH]3)n2)cc1	ERK AVP inh 1.3µM (no result: HBB splicing, HEK293 cAMP ctrl, UbGFP stabilizer, GFP derepression, TSHR ag)
COCCn1c(C)cc(C(=O)CSc2nc3ccccc3c(=O)[nH]2)c1C	none
CCn1c(N2CCN(S(=O)(=O)c3ccccc3C(F)(F)F)CC2)nc2ccccc21	HEK293 cAMP ctrl inconclusive, ERK AVP inh 31.6µM, TSHR ag inconclusive
CN1CCCN(C(=O)Cc2c(Cl)cccc2Cl)c2nc3ccccc3nc21	HBB splicing 10µM
Cc1cc(C)c2nc(C(F)(F)F)nc(N3CC(C)OC(C)C3)c2c1 (stereo not given)	HEK293 cAMP ctrl 25.1µM, TSHR ag inconclusive
CC1(C)CC2CC(C)(CN2C(=O)COC(=O)c2ccc(Cl)cc2N)C1 (stereo not given)	HEK293 cAMP ctrl 25.1µM, TSHR ag inconclusive
Cc1ccc(S(=O)(=O)N2CCN(c3ncnc4c3cnn4-c3ccccc3)CC2)cc1	HEK293 cAMP ctrl inconclusive, TSHR ag inconclusive
FC(F)(F)c1ccccc1-c1nccc(-n2ccnc2)n1	none
CNc1ncnc2c1ncn2[C@H]1C[C@H](OP(=O)(O)O)[C@H](COP(=O)(O)O)O1	none (no result: HBB splicing)
O=c1[nH]c(C(F)(F)F)nc2c1nnn2Cc1ccccc1F	HEK293 cAMP ctrl 25µM, TSHR ag inconclusive (no result: HBB splicing)
COc1ccc(CN(C(=O)c2ccco2)c2ccc(Br)cc2)cc1OC	HEK293 cAMP ctrl 31.6µM, ERK AVP inh inconclusive, TSHR ag inconclusive
O=C(O)CCCSc1nc2ccccc2s1	none
CCCC(c1nnnn1C(C)(C)CC)N1CCN(C2CCCC2)CC1 (stereo not given)	HEK293 cAMP ctrl 1µM, TSHR ag inconclusive
C=C(C)C(O)/C=C/c1ccc(Br)cc1 (stereo not given)	none (no result: UbGFP stabilizer, GFP derepression)
CC1(C)C(O)C=C[C@@]2(C)C1CC(=O)O[C@@]1(C)C3=CC(=O)OC(c4ccoc4)[C@]3(C)CCC21 (stereo not given in full)	none (no result: HBB splicing, HEK293 cAMP ctrl, UbGFP stabilizer, GFP derepression, TSHR ag)
O=C(c1cnccn1)N1CCC2(CCCN(C(c3ccccc3)c3ccccc3)C2)CC1	HEK293 cAMP ctrl inconclusive, ERK AVP inh 39.8µM, TSHR ag inconclusive
CCOC(=O)Cn1nnnc1C(CC)N(Cc1cc2c(C)cc(C)cc2[nH]c1=O)C1CCCC1 (stereo not given)	none
O=C(COc1ccc(Cl)cc1)Nc1nc(-c2cccs2)cs1	HEK293 cAMP ctrl 25µM, ERK AVP inh 25µM, TSHR ag inconclusive
COc1ccc(C(=O)Nn2c(SCC(=O)NCc3ccco3)nc3ccccc3c2=O)cc1	HEK293 cAMP ctrl 20µM, ERK AVP inh inconclusive, TSHR ag inconclusive
CCC(C)(C)n1nnnc1CN(Cc1ccc(Cl)cc1)Cc1ccco1	HEK293 cAMP ctrl 10µM, TSHR ag inconclusive (no result: HBB splicing)
COc1ccccc1-n1c(SC)nc(O)cc1=O	HEK293 cAMP ctrl 32µM, TSHR ag inconclusive (no result: GFP derepression)
CC1(C(=O)NCC2CC2)C=CC2(CCCCC2)N1C(=O)c1ccccc1 (stereo not given)	HEK293 cAMP ctrl 10µM, TSHR ag inconclusive (no result: UbGFP stabilizer, GFP derepression)
CCOC(=O)c1ccc(N2C(=O)C3CC=CCC3C2=O)cc1 (stereo not given)	none
CN1CCc2cc3c(cc2C(=O)Cc2ccc4c(c2C1)OCO4)OCO3	HEK293 cAMP ctrl inconclusive, TSHR ag inconclusive (no result: HBB splicing)
CN1CCN(Cc2c(O)ccc3occ(C(=O)c4ccccc4)c23)CC1	none
CN(CC(=O)Nc1nc2ccccc2s1)S(=O)(=O)c1ccccc1	ERK AVP inh inconclusive
Cn1c(C(=O)N2CCCC(C(=O)NCCCc3ccccc3)C2)cc2sccc21 (stereo not given)	HEK293 cAMP ctrl inconclusive, ERK AVP inh 20µM, TSHR ag inconclusive
COc1ccc(-n2c(SC3CCOC3=O)nc3ccccc32)cc1 (stereo not given)	HEK293 cAMP ctrl inconclusive, TSHR ag inconclusive
O=C(CSc1nnc(-c2ccco2)n1Cc1ccccc1)c1ccc(F)cc1	HEK293 cAMP ctrl 25.1µM, TSHR ag inconclusive
C[C@@H](C(=O)O)c1ccc(N2Cc3ccccc3C2=O)cc1	none
O=C(Nc1cc(C(F)(F)F)ccc1N1CCOCC1)C1Cc2ccccc2CN1C(=O)c1ccco1 (stereo not given)	HEK293 cAMP ctrl 1.26µM, TSHR ag inconclusive
O=C(CSc1nnc(CNc2ccc(F)cc2)n1Cc1ccccc1)NCc1ccco1	none
CC(C)[C@@H]1C(=O)N(S(C)(=O)=O)[C@H]2CCN(C(=O)/C=C\CN3CCCCC3)[C@@H]12	none (no result: HBB splicing)
COc1cc([C@@H](O)CO)ccc1OS(=O)(=O)O	none
Cc1cccc2cc(C#N)c(SCC(=O)N3CCC(C)CC3)nc12	HEK293 cAMP ctrl 25.1µM, TSHR ag inconclusive

Compound activity (PubChem BioAssay)
